SMILES strings stand for the structures. About 3,300 (1.5%) of roughly 220,000 compounds were called active. This is one part of a sample in which actives are shown more often than they occur. Values without a mark were called inactive.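 The calls were made as follows: active = compounds that cut the protein-peptide binding signal by more than 50% relative to plate controls in a single-dose test; inactive = the rest.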

This note sets out measurements from PubChem BioAssay AID1022 (Emory University Molecular Libraries Screening Center, 2008).

The test deals with Induced myeloid leukemia cell differentiation protein Mcl-1 (Homo sapiens) (UniProt Q07820). Kind of test: disruptors of Mcl-1 and Noxa BH3 peptide – biochemical, TR-FRET, 1536-well, primary screen (AID 1022).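 Also: His-tagged Mcl-1 with rhodamine Noxa BH3 peptide and terbium anti-His antibody; 0% = Mcl-1 plus Noxa peptide wells and 100% = peptide-only wells.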 Particulars: TR-FRET Mcl-1/Noxa peptide binding, 2 h; at 21.7 µM; active compounds read high.
Chain of Induced myeloid leukemia cell differentiation protein Mcl-1 (Homo sapiens) (Q07820 whole entry, looked up): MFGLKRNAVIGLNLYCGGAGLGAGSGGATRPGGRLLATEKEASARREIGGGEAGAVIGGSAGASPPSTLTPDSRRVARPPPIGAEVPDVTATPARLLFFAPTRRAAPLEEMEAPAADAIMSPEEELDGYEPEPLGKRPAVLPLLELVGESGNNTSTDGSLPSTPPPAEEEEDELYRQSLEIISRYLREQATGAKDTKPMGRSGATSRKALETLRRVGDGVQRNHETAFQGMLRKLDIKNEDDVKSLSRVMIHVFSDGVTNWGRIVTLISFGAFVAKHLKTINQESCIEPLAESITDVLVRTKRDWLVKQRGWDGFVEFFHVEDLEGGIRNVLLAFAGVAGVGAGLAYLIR
`Cc1cc(NC(=O)Nc2ccc(Cl)cc2)n(-c2ccccc2)n1`: the inhibition was -3.74%.

Take `CCOc1ccc(N=C2NC(=O)S/C2=C\c2ccc(O)cc2)cc1`: the inhibition is 98.8% (active).

As to `O=C(NC1CC1)c1ccc2c(c1)NC(=O)c1ccccc1S2`, the inhibition was -14.5%.

With `COCCn1c(SCC(=O)c2[nH]c(C)c(C(C)=O)c2C)nc2ccccc2c1=O`, the inhibition was -5.29%. Under `Cc1c(NC(=O)/C=C/C(=O)O)cccc1[N+](=O)[O-]` stands -3.3%; under `O=C(NNC(=S)Nc1ccccc1)c1cccc(S(=O)(=O)N2CCOCC2)c1`, 1.14%; under `CN1CCN(CCNC(=O)Nc2ccc([N+](=O)[O-])cc2)CC1`, 6.06%. The figure for `CN(C)c1ccc(/C=C/C(=O)c2ccc(O)cc2)cc1[N+](=O)[O-]` is 20.5%; for `COc1ccc(N2C(=O)C3C(C2=O)C(C(=O)c2ccccc2)N2CCCC32)cc1` (centres undefined) it is 2.44%; for `O=c1cc(CO)oc(C(Nc2cccc([N+](=O)[O-])c2)c2ccccn2)c1O` (centres undefined) it is 70.7% (active). Under `CCOC(=O)c1c(CC(C)C)csc1/N=C/C1=C(O)CCCC1=O` stands -5.98%; under `CCCN(CCC)CC(O)COc1ccccc1C(=O)Nc1ccccc1` (centres undefined), 2.75%. For the compound `COc1ccc(C)cc1Nc1nc(-c2c(C)[nH]c3ccccc23)cs1`, the inhibition is 12.8%. The figure for `CCN(/N=C/c1ccc(N(C)C)cc1)c1nc2ccccc2[nH]1` is 81% (active); for `CCn1c2ccccc2c2cc(NC(=O)CNC)ccc21` it is 43.9%.

As for `C=CC1C(OC2OC(CO)C(O)C(O)C2O)OC=C(C(=O)OC)C1CC1CC(=O)CC(CC(=O)CCc2ccc(O)cc2)O1` (centres undefined), the inhibition was 18.5%. Under `Cc1ccc(C)c2[nH]c(=O)c(CN(Cc3cccnc3)C(=S)NCc3ccco3)cc12` stands 4.29%. Under `Cc1cc(=O)n2[nH]c(-c3sccc3-n3c(C)ccc3C)cc2n1` stands 50.6% (active); under `COc1cc(OC)c(-n2c(C)cc(C=O)c2C)cc1Cl`, 13.7%; under `CCOC(=O)c1sc2nc(C)[nH]c(=O)c2c1C`, -7.23%. Under `Cc1ccc(SCC(=O)c2sc(-c3ccccc3)nc2C)cc1` stands 12%; under `Cc1ccc(/C=N/NC(=S)Nc2cccc(S(=O)(=O)N(C)C)c2)o1`, -90.2%.

With `Nc1nc(SC23CC4CC(CC(C4)C2)C3)ns1`, the inhibition was 5.98%. The figure for `O=C(/C=C/c1ccc(Cl)c([N+](=O)[O-])c1)c1cccnc1` is 52.5% (active); for `CCN1CCN(C(c2cccnc2)c2cc(Cl)c3cccnc3c2O)CC1` (centres undefined) it is 34%; for `O=c1cc(CO)oc(C(Nc2cccc(C(F)(F)F)c2)c2ccccn2)c1O` (centres undefined) it is 70% (active). With `Cc1ccc(-c2nn(-c3ccccc3)cc2/C=C/C(=O)Nc2cccc(S(N)(=O)=O)c2)cc1`, the inhibition is 7.42%. With `CCn1c(COc2ccccc2)nnc1SCC(=O)NCc1ccco1`, the inhibition was -18.1%. Under `CCNc1nc(-c2cc3ccccc3o2)cs1` stands 37.2%; under `Cc1cc(N2CCN(c3ccccc3)CC2)nc(N2CCOCC2)n1`, 14.2%; under `Cc1cc(OCC(=O)NC2CCN(C)CC2)ccc1[N+](=O)[O-]`, 55.3% (active).

On to `Cn1nccc1NC(=O)Nc1ccc(OC(F)(F)F)cc1`, for which the inhibition was -2.66%. With `COC(=O)/C=C\C(=O)Nc1cccc([N+](=O)[O-])c1`, the inhibition is 64.5% (active).

Consider `COc1ccc(COCC(O)CN2CCC(C(N)=O)CC2)cc1` (centres undefined), for which the inhibition was 4.43%.

In the case of `Cc1oc(C(N)=O)cc1COc1ccc(C(N)=O)cc1`, the inhibition is 7.05%.

Take `CC(=O)NC(=S)Nc1ccc(NC(=O)c2cccnc2)cc1`: the inhibition was 1.75%.

Turning to `O=C(NCc1ccco1)c1nc(-c2ccccc2)n(-c2ccccc2)n1`, the inhibition was -7.46%. The figure for `O=C(Nc1ccc(S(=O)(=O)Nc2nccs2)cc1)c1cc(-c2ccncc2)nc2ccccc12` is 89.7% (active); for `O=C(NCc1ccc(F)cc1)C1CCC(CNc2c(N3CCOCC3)c(=O)c2=O)CC1` (centres undefined) it is -8.83%; for `O=C(NC(=O)N1CCSCC1)c1c(Cl)cccc1Cl` it is 2.15%. For the compound `O=c1c(-c2ccc(Cl)cc2)[n+]([O-])c2ccccc2n1OCc1nc2ccccc2[nH]1`, the inhibition was -16.2%. In the case of `Cc1nc2c(ncn2-c2ccccc2)c(=O)n1NC(=O)CN1CCCC1`, the inhibition is 1.52%.

As for `C/C(=N/Nc1nc(-c2ccccc2)c(CC(=O)O)s1)c1ccccc1`, the inhibition is 55.8% (active). With `COc1ccc(NC(=O)Nc2ccc3nc(C)c(C)nc3c2)cc1`, the inhibition is 32.9%. Under `Cc1cc(C(=O)N/N=C/c2ccc(O)c([N+](=O)[O-])c2)c(C)n1-c1ccc(F)cc1` stands 87.3% (active). For `Nc1ccc(-c2nnc(-c3ccc(-c4ccccc4)cc3)o2)cc1`, the inhibition is 65.7% (active). Under `COc1cccc(C(=O)n2ccc(-c3cccs3)n2)c1` stands 1.68%; under `O=C(O)CC1=C(Nc2ccccc2)C(=O)N(c2ccccc2)C1c1ccc(Cl)cc1` (centres undefined), -6.85%; under `COc1ccc2c(CC(=O)OCC(=O)NC(N)=O)coc2c1`, 8.39%. The figure for `Nc1ccc(-c2sc(N)nc2-c2ccccc2)cc1` is 26.2%; for `Cc1cccc(N=C2NC(=O)/C(=C/c3cn(C)c4ccccc34)S2)c1` it is 4.96%; for `CCc1ccccc1N1C(=O)C2C3CC(=O)C(c4ccccc43)C2C1=O` (centres undefined) it is 1.91%. For the compound `CCN(CC)CCCNC(=O)c1ccc2c(=O)n(Cc3ccc4c(c3)OCO4)c(=S)[nH]c2c1`, the inhibition is 25.2%. Under `O=C(NCc1cccnc1)Nc1cccc(NC(=O)NCc2cccnc2)c1F` stands -1.36%; under `CS(=O)(=O)c1ccc(Cl)c(NC(=O)Nc2ccccc2)c1`, 2.41%. Under `Cc1ccc(Cn2c(SCC(=O)N/N=C/c3ccccc3OCC(=O)O)nc3ccccc32)cc1` stands 27.3%; under `COc1ccc(CN2CCOC2=O)cc1OC`, 6.85%.

`COc1cc(C=O)ccc1Oc1nnnn1-c1ccccc1`: the inhibition was -17.8%. The figure for `COc1cc(/C=N/NC(=O)c2cc(C)n(-c3ccc(F)cc3)c2C)cc(OC)c1O` is 47.1%; for `CCn1c(=O)c2cc(C(=O)Nc3cccc(C(C)=O)c3)sc2c2ccccc21` it is -88.5%. With `N/C(=N\OC(=O)CCn1cccc(C(F)(F)F)c1=O)c1ccc(OC(F)(F)F)cc1`, the inhibition is -5.59%. Under `O=C(C1=C(O)C(=O)N(c2ncccn2)C1c1cccs1)c1ccco1` (centres undefined) stands 55% (active); under `COc1ccc(OC)c(C(=O)c2ccc(Cl)cc2)c1`, 6.99%; under `O=C(N/N=C/c1ccc([N+](=O)[O-])o1)c1cn(-c2ccccc2)nc1-c1ccc(F)cc1`, 65.5% (active). Under `CC(C)Cc1nc(Cl)c(C#N)c2c1CCC2` stands 1.09%. As to `O=C(NCC(c1cccs1)N1CCOCC1)c1cc(-c2ccccn2)nc2ccccc12` (centres undefined), the inhibition was -1.37%.

As to `CCCCCCCC(=O)OC(CN1CCCCCC1)CN1CCCC1=O` (centres undefined), the inhibition was -0.02%. The figure for `Cn1cnc([N+](=O)[O-])c1Sc1n[nH]c(N)n1` is 3.28%. The figure for `O=C(Nc1ccc(S(=O)(=O)Nc2nccs2)cc1)c1cc(=O)[nH]c2ccccc12` is 38.3%; for `Cc1cc(C(=O)NNC(=O)c2cccc(S(=O)(=O)N3CCOCC3)c2)c2ccccc2n1` it is 63.2% (active); for `Cn1cccc1/C=C1\SC(=S)N(NC(=O)c2ccc(Cl)cc2)C1=O` it is 18.5%. Regarding `Cc1ccc(-c2cc(C(=O)Nc3nn[nH]n3)c3ccccc3n2)c(C)c1`, the inhibition is 10.4%. The figure for `Cc1ccc(NS(=O)(=O)c2ccc(C)c(NC(=O)COc3ccc4ccccc4c3)c2)c(C)c1` is -15.7%; for `COC(=O)N(NC(=O)C(O)(C(C)C)C(C)C)c1ccccc1` it is -6.13%; for `CN1CCN(C2=NCCO2)CC1` it is 3.88%. Under `Cc1ccc(/C=C(\C#N)C(=O)Nc2cccc3ncccc23)o1` stands 65.7% (active); under `CSc1ccc(NC(=O)/C=C/C(=O)O)cc1`, 14.6%; under `Cc1nnc(Nc2ccccc2F)s1`, -14.1%. For `COc1ccc(C(=O)C2CCCN(Cc3ccc4nonc4c3)C2)c(C)c1` (centres undefined), the inhibition was 0.59%. Consider `O=C(Nc1nnc(SCc2ccccc2)s1)c1ccco1`, for which the inhibition is -9.36%. Under `N#C/C(=C\N1CCOCC1)S(=O)(=O)c1ccc(Cl)cc1` stands -9.31%. Under `COc1ccc(OCC(O)CNCCNc2nccc(C(F)(F)F)n2)cc1` (centres undefined) stands -8.04%; under `Cc1ccc(NC(=O)/C(=C/c2ccc([N+](=O)[O-])cc2)NC(=O)c2ccccc2)cc1`, 3.04%; under `Cc1ccc(NC(=O)c2cc(-c3ccc(C)o3)nc3ccccc23)nc1`, 52.1% (active). The figure for `CCN1C(=O)/C(=c2\s/c(=C3\Sc4ccccc4N3C)c(=O)n2C)N(C)C1=S` is 46.4%; for `c1ccc2sc(NN=C3CCCC3)nc2c1` it is 5.28%; for `Cc1nc2cc3c(cc2s1)OCO3` it is 4.53%. Turning to `C/C(=N\NC(=O)CC(C)C)c1c(C(F)(F)F)[nH]n(-c2nc3ccccc3s2)c1=O`, the inhibition is -81.1%. As for `C=CC(COCc1ccccc1)N(Cc1ccccc1)S(=O)(=O)c1ccccc1Br` (centres undefined), the inhibition is -9.99%. The figure for `O=C(Nc1ccc(S(=O)(=O)N2CCOCC2)cc1)c1ccc2ncsc2c1` is 15.9%; for `Cn1nccc1NC(=O)CC(CC(=O)O)c1ccccc1` (centres undefined) it is -13%; for `CCN(/N=C/c1ccccc1)c1cc(=O)n(C)c(=O)[nH]1` it is 21%.

In the case of `O=C(COC(=O)c1ccc(F)cc1F)Nc1ncccn1`, the inhibition is 65.1% (active). The figure for `COc1ccc(CC(=O)Nc2ccccc2NC(=O)c2ccco2)cc1OC` is 36.8%.
